The source of these data is PubChem BioAssay AID588674 (Broad Institute, 2011).

Molecules are shown by their SMILES. About 1,800 (0.5%) of roughly 360,000 compounds were called active. The full list was thinned out, with actives kept by preference. Unmarked numbers belong to inactive results.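 The calls were made as follows: active = mean inhibition of at least 75% with every replicate also reaching 75%; inconclusive = mean inhibition at least 75% but some replicate below; inactive = mean inhibition below 75%.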

The test can be described thus: Shn3 3'UTR reporter decrease in osteoblasts – cell-based, Clone20 osteoblasts, firefly luciferase, set 2, Schnurri-3 inhibitor project, primary screen (AID 588674).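 Also: 0% = median of neutral control wells and 100% = pilot-screen positive control compound.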 Conditions: Clone20 osteoblast Shn3 3'UTR firefly luciferase, 24 h; at 12.5 µM; stronger effect = higher value.
Turning to `CCCCCCCCCCCCn1ccc(=N)cc1`, the inhibition was 90.6% (active).

For the compound `Nc1ccc(C(=O)N/N=C2/CN3CCC2CC3)cc1`, the inhibition is -22.5%.

With `O=C(c1ccccc1)C(O)(CN1CCCCC1)c1ccccc1` (stereo not given), the inhibition was 5.93%.

With `Cc1ccc(S(=O)(=O)N(C)c2ccc(C(=O)NCC3(N(C)C)CCCCC3)cc2)cc1`, the inhibition is -2.63%.

For `Clc1ccc2nc3c(c(-c4ccccc4)c2c1)CNCC3`, the inhibition was 14.4%.

On to `C[C@]12CCC3C(CC[C@H]4[C@H](O)[C@H](O)CC[C@]34C)C1CCC2=O` (stereo not given in full), for which the inhibition is -16.7%.

In the case of `CCN1C(=O)C(=Cc2c(C)n(CC(=O)NCC3CCCO3)c3ccccc23)C(=O)N(CC)C1=S` (stereo not given), the inhibition was 1.7%.

For `O=C1NC(=O)C(CCc2ccccn2)(Cc2cccc(Cl)c2Cl)C(=O)N1c1ccc(Br)cc1` (stereo not given), the inhibition is 13.7%.

As to `Cc1ccc(C2CN(C)CC2C(=O)c2ccc(F)cc2)cc1` (stereo not given), the inhibition is 6.66%.

As for `CCC(C)(O)C(=O)OC1C(=O)OC2CC3C(C)=CC(=O)C(O)C3(C)C3C4(O)OCC23C1C(C)C4O` (stereo not given), the inhibition was 91.5% (active).

For the compound `CC(=O)OC1C2(CC3N4C(=O)C5(CO)SSC4(CC31O)C(=O)N5C)OC(C)C(C)(C)C2=O` (stereo not given), the inhibition is 98.1% (active).

For the compound `O=C1C2CCN(CC2)C1(CO)CO`, the inhibition was -25.5%.

For the compound `CN1C2C=C(N(C(=O)c3ccc(Cl)cc3)c3ccccc3)CC1CC2` (stereo not given), the inhibition is -7.65%.

Take `CCC(=O)c1ccc(OCC(=O)N2CCN(CC(=O)Nc3ccc(C)cc3)CC2)cc1`: the inhibition was 19.6%.

With `Cc1ccc(N2C(=O)NC(=O)C(CCc3ccncc3)(Cc3cccc(Cl)c3Cl)C2=O)cc1` (stereo not given), the inhibition is -0.01%.

As a reminder, the inhibition is the change of the read-out against control, counted positive when it falls.
